The list is a sample of the results.
aSyn 5UTR act = Activators working through SNCA 5'UTR binding (MLPCN) | alpha-synuclein 5'UTR reporter, activators screen | activity score, % (tested at 7.5 µM), hits read low | hit rate 7.1% among 300,000; in the data active means activity score below about -60%
Active calls of the source: *.

Results for CCCC(=O)Nc1ccc2oc(-c3cncc(Br)c3)nc2c1 ?
aSyn 5UTR act: -94.1*

What do the screens show for `O=C(Nc1ccc2ccccc2c1)c1ccc(NS(=O)(=O)c2ccc(Br)s2)cc1`?
aSyn 5UTR act: -102.3*

Results for Cc1ccc2[nH]c(=O)c(C3C(C#N)=C(N)Oc4c3ccc3cccnc43)cc2c1 (stereo not drawn) ?
aSyn 5UTR act: 75.3

What do the screens show for `COC(=O)Cc1ccc(NC(=O)c2cccs2)cc1`?
aSyn 5UTR act: -159.0*

Results for CCNC(=O)COC(=O)c1ccc(-c2nc3ccccc3s2)s1 ?
aSyn 5UTR act: -67.2*

How did CCOC(=O)c1ccc(Nc2cnc3ccccc3n2)cc1 do in these assays?
aSyn 5UTR act: -175.7*

How did O=C1N=C(N2CCCCC2)S/C1=C\c1ccc(Cl)cc1 do in these assays?
aSyn 5UTR act: -149.5*

What do the screens show for `COc1ccc(CC(=O)NCc2ccccc2)cc1`?
aSyn 5UTR act: -154.2*

Results for CCc1ccc(OCC(=O)O/N=C(\N)c2ccncc2)cc1 ?
aSyn 5UTR act: -98.9*

What do the screens show for `COc1ccccc1C1CCN(c2ccc([N+](=O)[O-])c(OC)c2)CC1`?
aSyn 5UTR act: -75.1*

Results for Nc1nonc1C(=O)N/N=C/c1ccc(-c2cccc(C(=O)O)c2)o1 ?
aSyn 5UTR act: -63.0*

Results for O=C(Nc1nc(-c2ccc(Cl)s2)cs1)c1cccs1 ?
aSyn 5UTR act: -276.1*

Results for COc1ccc(C2Nc3ccccc3C(=O)N2c2ccc(C)cc2)cc1Cn1cc([N+](=O)[O-])cn1 (stereo not drawn) ?
aSyn 5UTR act: -86.6*

Results for N#Cc1c(NC(=O)CSc2ncn[nH]2)sc2c1CCCC2 ?
aSyn 5UTR act: 84.1

What do the screens show for `O=C(/C=C/c1cccc([N+](=O)[O-])c1)c1ccc([N+](=O)[O-])o1`?
aSyn 5UTR act: 70.6

What do the screens show for `O=C(N/N=C\c1ccco1)Nc1cccc(Cl)c1`?
aSyn 5UTR act: -131.3*

How did O=[N+]([O-])c1ccc(Cl)c(/C=N/n2c(-c3ccncc3)n[nH]c2=S)c1 do in these assays?
aSyn 5UTR act: -77.7*

How did Cc1cc(C)nc(NC(=O)/C=C/c2ccc(Cl)cc2Cl)c1 do in these assays?
aSyn 5UTR act: -129.2*

How did Cn1c(CN2CCCC2)nc2cc(NC(=O)c3ccc(Cl)cc3)ccc21 do in these assays?
aSyn 5UTR act: -62.8*

How did COC(=O)c1ccccc1NC(=O)c1cccc(COc2ccccc2Cl)c1 do in these assays?
aSyn 5UTR act: -505.0*

What do the screens show for `CN1Cc2c(N3CCOCC3)nc3sc(C(=O)c4ccc(Br)cc4)c(N)c3c2CC1(C)C`?
aSyn 5UTR act: 104.7

How did Cc1ccc(N=Cc2sc(O)c3ccccc23)cc1 do in these assays?
aSyn 5UTR act: -236.5*

Results for S=c1[nH]c(-c2ccc(Cl)cc2)cs1 ?
aSyn 5UTR act: -75.8*

What do the screens show for `Cc1[nH]n(-c2ccc(Cl)cc2)c(=O)c1N=Nc1cccnc1`?
aSyn 5UTR act: -92.6*

Results for CC1CC(=O)NN=C1c1ccc(NCCO)c([N+](=O)[O-])c1 (stereo not drawn) ?
aSyn 5UTR act: 76.1

Results for Cc1[nH]n(-c2ccc(Cl)cc2)c(=O)c1C=Nc1ccc(S(=O)(=O)N2CCOCC2)cc1 ?
aSyn 5UTR act: -68.8*

What do the screens show for `Cc1ccc(-c2nc3c(=O)n(C)c4ccccc4c3o2)cc1`?
aSyn 5UTR act: -72.3*

Results for Cc1cc(C)nc(NC(=O)/C=C/c2ccccc2Cl)c1 ?
aSyn 5UTR act: -185.0*

How did COc1cccc(C(=O)NC(=O)Nc2cc(C)[nH]n2)c1 do in these assays?
aSyn 5UTR act: -139.9*

How did CCN1CCN(C(=O)c2cc3ccc(OC)cc3[nH]2)CC1 do in these assays?
aSyn 5UTR act: -134.7*

What do the screens show for `N#Cc1nc(-c2cccc3ccccc23)oc1NCCN1CCCCC1`?
aSyn 5UTR act: -63.3*

How did COc1ccccc1C(=O)O/N=C(\N)c1ccccc1Cl do in these assays?
aSyn 5UTR act: -139.3*

How did Cc1ccnc(NC(=S)NC(=O)c2cncc(Br)c2)c1 do in these assays?
aSyn 5UTR act: -81.0*

What do the screens show for `O=C(COc1ccccc1C(=O)c1cnn(-c2ccccc2)c1)Nc1ccc2ccccc2c1`?
aSyn 5UTR act: -136.2*

What do the screens show for `Cc1ccccc1Cn1nnc(-c2ccc3c(c2)OCO3)n1`?
aSyn 5UTR act: -167.6*

How did Cc1ccccc1OCc1nnc2c3cnn(C)c3ncn12 do in these assays?
aSyn 5UTR act: -187.3*

What do the screens show for `O=C(NC1CCCC1)c1cc(-c2ccccc2O)on1`?
aSyn 5UTR act: -77.4*

What do the screens show for `CCc1ccc(C(=O)NNc2ccccc2F)cc1`?
aSyn 5UTR act: -83.4*

How did Cc1ccc(C(=O)O/N=C(\N)Cc2ccc([N+](=O)[O-])cc2)c(Cl)c1 do in these assays?
aSyn 5UTR act: -73.0*

What do the screens show for `CC1CCN(C(C(=O)NC2CCCCC2)c2cc3c(cc2[N+](=O)[O-])OCO3)CC1` (stereo not drawn)?
aSyn 5UTR act: -101.9*

How did CCCc1cc(C(=O)Nc2ccc(CC)cc2)no1 do in these assays?
aSyn 5UTR act: -169.2*

What do the screens show for `CCOC(=O)N1CCN(C(=O)CCSc2ccccc2)CC1`?
aSyn 5UTR act: -108.4*

Results for CCOC(=O)CCSc1nc(C)c2cc(C)ccc2n1 ?
aSyn 5UTR act: -86.6*

How did O=C1c2ccccc2C(=O)N1CCN1CCc2ccccc21 do in these assays?
aSyn 5UTR act: -96.6*

How did Cc1ccc(NC(=O)Nc2ccc(Cl)cc2)c(Br)c1 do in these assays?
aSyn 5UTR act: -154.9*

How did CC(C)(C)NC(=S)NCCc1ccccc1 do in these assays?
aSyn 5UTR act: -192.5*

Results for CCc1cc2c(=O)c(-c3cscn3)coc2cc1O ?
aSyn 5UTR act: -139.1*
